# Inconclusive results are not listed. Values without a mark were called inactive. Active and inactive are the calls of the source. The call rests on the fitted dose curve; in most records, active means well fitted activation curve with a large enough effect; inconclusive means small, poorly fitted or top-dose-only effect; inactive means flat fitted curve, though single readings scatter.
# Experiment: qHTS for H2AX Agonists against the NCATS CANVASS Library (AID 1347378); on activation: 0% is about no effect
# Conditions: CHO-K1 H2AX phosphorylation, HTRF TR-FRET, 3 h; series mostly up to 76.9 µM; activation: at the top concentration
# Text: Natural products and their derivatives continue to be wellsprings of nascent therapeutic potential. However, many laboratories have limited resources for biological evaluation, leaving their previously isolated or synthesized compounds largely or completely untested. To address this issue, the Canvass library of natural products was assembled (https://tripod.nih.gov/canvass), in collaboration with academic and industry researchers, for quantitative high-throughput screening (qHTS) across a diverse set of cell-based and biochemical assays. The pure (>85% purity by liquid chromatography/mass spectrometry [LC/MS]) Canvass library of 346 natural products were submitted by 45 academic laboratories and companies around the world. We collected pure natural products to circumvent deconvolution and structure elucidation due to time and resource limitations. The library was formatted into 1536-well plates and evaluated in 50 qHTS (in an 11-pnt concentration series) bioassays with broad scope of disease-relevant mechanisms. The resulting data set from 50 different assays was then systematically analyzed to identify overall trends and specific natural products with interesting biological activities. Reported herein are the results of each individual qHTS and their corresponding assay protocol. This assay determines the levels of phospho-H2AX in cell lysates of Chinese hamster ovary CHO cells. It is based on time resolved fluorescence resonance energy transfer (TR-FRET). Two anti-H2AX antibodies are labeled with europium cryptate and d2, respectively. The increase of FRET levels is proportional to the concentration of phosphorylated H2AX. The results were expressed as the ratio of 665/615 nm emissions. National Center for Advancing Translational Sciences (NCATS), Rockville, MD National Institute of Health (NIH), Bethesda, Maryland
# H2AX assay protocol: The CHO-K1 cells suspended in culture medium containing 10% FBS were dispensed at 1000 cells/ 3 ul/well in 1536-well white wall/solid bottom plates (Greiner Bio-One North America, NC) using a Multidrop Combi (Thermo Fisher Scientific Inc., Waltham, MA). After the assay plates were incubated at 37C overnight, 23 nl of compounds at 15 concentrations (from 5-48 columns) or positive control (from 1 to 4 columns) were transferred to the assay plates using a Pintool station (Wako, San Diego, CA) into each well resulting in a final DMSO concentration of 0.76%. After 3hr incubation at 37C, 1 uL/well Supplemented Lysis buffer (diluted 100 fold blocking reagent in lysis buffer) (HTRF Phospho-H2A.X (S139) Assay kit from Cisbio US Inc., Bedford, MA) was added using a Flying Reagent Dispenser (FRD) (Aurora Discovery, CA). After 10sec spin at 1000 rpm in a plate centrifuge, the assay plates were incubated at room temperature for 30 min. Then followed by the addition of 1 uL/well detection buffer (containing a mixture of two antibodies, one labeled with cryptate, Anti pH2AX (S139)-K and another labeled with d2, Anti H2AX-d2) using FRD. After incubation at room temperature for 24 hr, the time resolved fluorescence at excitation 320 nm and emissions at 665 nm and 620 nm was measured using an Envision plate reader (PerkinElmer, Waltham, MA).
# Potency means the concentration at half of the fitted maximal effect.
Compound,activation,Potency
CCN1C[C@]2(C)CC[C@H](O)[C@]34C1C(C[C@H]23)[C@@]12CC[C@H](CC14)[C@](O)(COC(=O)c1ccc(OC)c(OC)c1)[C@H]2O (stereo partly specified),-4.4%,–
CNCCc1ccc(O)cc1,-4.27%,–
c1ccc2c3c([nH]c2c1)CNCC3,7.97%,–
CCN1C[C@]2(C)CC[C@@H](O)[C@]34C1[C@H](C[C@H]23)C12CCC(CC14)[C@](O)(CO)[C@H]2O (stereo partly specified),-2.96%,–
CCCCC[C@@H]1OC(=O)[C@@H](C)N(C)C(=O)[C@H](CCCCC)OC(=O)C(C)N(C)C(=O)[C@H](CCCCC)OC(=O)[C@@H](C)N(C)C(=O)[C@H](CCCCC)OC(=O)C(C)N(C)C1=O (stereo partly specified),4.07%,–
CNCCc1c[nH]c2ccccc12,-1.63%,–
CCC(=O)CCCCC[C@@H]1NC(=O)[C@H]2CCCCN2C(=O)[C@H]([C@@H](C)CC)NC(=O)[C@H](Cc2cn(OC)c3ccccc23)NC1=O,10.5%,–
C[C@@H]1CC[C@@H](c2ccoc2)N2C[C@@]3(CC[C@@H]12)CS[C@@]1(CC[C@H]2[C@H](C)CC[C@@H](c4ccoc4)N2[C@@H]1O)C3,–,10.9 µM (active)
O=C(c1ccccc1O)c1[nH]c(Cl)c(Cl)c1-n1c(C(=O)c2ccccc2O)cc(Cl)c1Cl,0.287%,–
COC(=O)C1=C2Nc3ccccc3[C@@]23CCN2CC(C(C)=O)C1C[C@H]23 (stereo partly specified),1.18%,–
CC[N@@+]1([O-])C[C@]2(C)CC[C@@H](O)[C@@]34C5C[C@H]6CC[C@@]5(C(C[C@H]23)C41)[C@H](O)[C@@]6(O)CO (stereo partly specified),-1.75%,–
CNCCc1ccccc1,-3.54%,–
C[C@]12CC(O)C3[C@@H](CCC4C[C@@H](O)CC[C@@]43CO)[C@@]1(O)CCC2C1=CC(=O)OC1 (stereo partly specified),0.999%,–
NCCc1ccccc1,1.35%,–
C=C1[C@@H](C)[C@H]2[C@H](Cc3ccccc3)NC(=O)[C@]23OC(=O)/C=C/[C@H](O)CCC[C@@H](C)C/C=C/[C@H]3[C@@H]1O,-0.114%,–
CCC[C@H]1CC[C@H]2[C@H](C)CCC[C@H]2N1,2.48%,–

Compound,activation,Potency
CO[C@@H](/C=C/CC/C=C/C(=O)O)[C@@H](O)[C@H](C)/C=C(\C)[C@@H](O)[C@H](C)C(=O)CCCC1CC(=O)NC(=O)C1,0.0052%,–
CN(C)Cc1c[nH]c2ccccc12,-1.72%,–
CCCC[C@@H]1CC[C@H]2CCCC(CCC)N12 (stereo partly specified),-2.98%,–
CO[C@@H](/C=C/CC/C=C/C(=O)O)[C@@H](O)[C@H](C)[C@@H](O)/C(C)=C/[C@H](C)C(=O)CCCC1CC(=O)NC(=O)C1,-2.99%,–
C/C=C1/CN2CC[C@]34C(=Nc5ccccc53)[C@@H]2C[C@@H]1[C@H]4C(=O)OC,-0.995% [at 153 µM],–
CO[C@H](c1ccccc1)[C@H]1NC(=O)C(C)NC(=O)C(C[C@@H](C)CO)N(C)C(=O)[C@@H](C(O)c2cn(C(C)(C)C3CO3)c3ccccc23)NC(=O)C(C(C)C=C(C)C)NC(=O)C(CC(C)C)N(C)C(=O)C(C(C)C)NC1=O (stereo partly specified),7.78% [at 46 µM],–
CC=C1CN(C=O)[C@H]2C[C@@H]1[C@@H](C(=O)OC)[C@@]13CCOC21Nc1ccccc13 (stereo partly specified),-0.225%,–
COc1ccc2c(c1)[nH]c1c(C)nccc12,-3.08% [at 153 µM],–
CC1=CC2CC[C@@H]3[C@@H](C)C[C@H](C)[C@@H](C1)N23 (stereo partly specified),4.69%,–
CC1=CC(=O)C2=C(C)C[C@H](O)[C@@H]3[C@H](OC(=O)[C@@H]3C)[C@@H]12,0.894%,–
CC[C@@H]1CN2CC[C@@]3(O)C(=Nc4cccc(OC)c43)[C@@H]2C[C@@H]1/C(=C\OC)C(=O)OC,2.98%,–
CC(=O)N[C@H]1CCN2CCC[C@H]12,-0.513% [at 172 µM],–
COc1ccc2c3c([nH]c2c1)C(C)=NCC3,-1.91%,–
CN1C(=O)[C@]23CC4C(C)(C)[C@@]5(C[C@@]41CN2CC[C@@]3(C)O)C(=O)Nc1c5ccc2c1OC=CC(C)(C)O2 (stereo partly specified),-1.42%,–
COc1ccc(C23Oc4cc(OC)cc(OC)c4[C@](O)([C@H](c4ccccc4)C2C(=O)NCCCCNC(=O)c2ccccc2)[C@@H]3O)cc1 (stereo partly specified),6.06%,–
